# Results reported in PubChem BioAssay (NCATS).
# Records with an inconclusive call do not appear. Activity calls are given as the source filed them. The call rests on the fitted dose curve.
# Biological target: Atrial natriuretic peptide receptor 1 (Homo sapiens) (UniProt P16066)
# Test: Natriuretic polypeptide receptor (hNpr1) antagonism - Pilot CMLD screen (AID 1347052)
# Settings: HEK293 hNpr1 GloSensor cGMP luminescence, ANP-stimulated; series mostly up to 9.22 µM
# Procedure: In order to identify small molecular compounds that inhibit the hNpr1 receptor we developed a high-throughput assay to measure inhibition of the guanylate cyclase activity of the receptor. cGMP production was measured using a circular permutated Firefly luciferase (FLuc) enzyme functionally linked to the cGMP binding domain of human phosphodiesterase 5 (GloSensor technology pGS-40F, (Fan, F. et al. 2008). The cGMP-sensor was expressed in human embryonic kidney 293 (HEK-293) cells and FLuc activity was measured after stimulation with hNrp agonist peptide. hNrp agonists activates the receptor's associated guanylyl cyclase (GC) domain producing cGMP which then binds to the GloSensor resulting in FLuc activation, the enzymatic activity of which can be measured as bioluminescence with addition of luciferin substrate.
# This assay was initially piloted by testing with a small library of specialty compounds.
# PROTOCOL TABLES (as described by Inglese J, Shamu CE and Guy RK. 2007)
# SEQUENCE No. (e.g., 1, 2, 3, etc.); […] (e.g., Cells, Incubation, Reagent, etc.); VALUE and DESCRIPTION.
# 1. Cells. Seed 1500 HEK293 cGMP-sensor cells expressing hNpr1 per well in 4uL into Greiner 1536-well white/solid bottom high base, tissue culture-treated plates.
# 2. Incubation. Incubate plated cells at 37C in 5% CO2, 95% RH overnight.
# 3. Reagent. Add 1uL per well GloSensor reagent from Promega (2% final concentration) or CO2 independent media vehicle control to respective columns of Greiner 1536-well plates.
# 4. Incubation. Incubate plated cells at room temperature for 2 h, protect from light.
# 5. Compounds. Library compounds and A-71915 control added at 23 nL per well, transferred by Pin Tool.
# 6. Incubation. Incubate plated cells for 30 min. at room temperature, protect from light.
# 7. Detector. GloSensor baseline pre-read luminescence measured using CCD-based camera (Viewlux).
# 8. Compound. Add 1uL of hNppA peptide to 0.1 nM final concentration to stimulate hNpr1 or CO2 independent media as vehicle control.
# 9. Incubation. Incubate treated cells at room temperature for 20 min., protect from light.
# 10. Detector. GloSensor post-hNppA luminescence measured using CCD-based camera (Viewlux).
# NOTES (numbers refer to Sequence numbers above)
# 1. HEK293 cells expressing hNpr1 and GIP/pGS-40F grown to 85-95% confluence (48-72 h) in T175 culture flasks (CO2 independent media supplemented with 10% FBS, 1% Pen/Strep antibiotics and 1 ug/mL puromycin). Trypsinize and harvest cells from T175 culture flasks and filter through 40 um cell strainer. Cells counted with Invitrogen Countess (30,000,000 - 50,000,000 cells/flask). Cells diluted to a final concentration of 375 cells/uL in CO2 independent media and a Millipore multidrop used to dispense 1500 cells per well (4uL/well) into 13 1536-well Greiner White/Solid bottom, high base tissue-culture treated (TC) plates and one Aurora 1536-well Black/Clear bottom, low base, TC plate (for visual inspection of cell health throughout the duration of the assay).
# 2. Cells incubated overnight at ambient temperature, 24 h. at 37C in 95% RH incubator protected from light, covered with metal lid with gas-exchange holes.
# 3. Prepare GloSensor Reagent (Promega): Reconstitute GloSensor luciferase substrate by adding 8.2mL Hepes buffer to 250mg substrate, mix well, protect from light and stored at -80C. Prepare a fresh 12% GloSensor solution in CO2 independent supplemented plating media (see above). Mix well and store at ambient temperature, protected from light. 1uL 12% GloSensor Luciferase Reagent added (2% final concentration) to respective columns of 13 x 1536-well Greiner plate with BioRaptr, 1uL CO2 independent plating media added to respective columns as vehicle control with BioRaptr.
# 4. Cells incubated for 2 h. at ambient temperature, protected from light with metal lid with gas-exchange holes.
# 5. A-71915 stock solution prepared (10 mM in DMSO). […]
# Atrial natriuretic peptide receptor 1 (Homo sapiens), sequence (P16066 whole entry, looked up): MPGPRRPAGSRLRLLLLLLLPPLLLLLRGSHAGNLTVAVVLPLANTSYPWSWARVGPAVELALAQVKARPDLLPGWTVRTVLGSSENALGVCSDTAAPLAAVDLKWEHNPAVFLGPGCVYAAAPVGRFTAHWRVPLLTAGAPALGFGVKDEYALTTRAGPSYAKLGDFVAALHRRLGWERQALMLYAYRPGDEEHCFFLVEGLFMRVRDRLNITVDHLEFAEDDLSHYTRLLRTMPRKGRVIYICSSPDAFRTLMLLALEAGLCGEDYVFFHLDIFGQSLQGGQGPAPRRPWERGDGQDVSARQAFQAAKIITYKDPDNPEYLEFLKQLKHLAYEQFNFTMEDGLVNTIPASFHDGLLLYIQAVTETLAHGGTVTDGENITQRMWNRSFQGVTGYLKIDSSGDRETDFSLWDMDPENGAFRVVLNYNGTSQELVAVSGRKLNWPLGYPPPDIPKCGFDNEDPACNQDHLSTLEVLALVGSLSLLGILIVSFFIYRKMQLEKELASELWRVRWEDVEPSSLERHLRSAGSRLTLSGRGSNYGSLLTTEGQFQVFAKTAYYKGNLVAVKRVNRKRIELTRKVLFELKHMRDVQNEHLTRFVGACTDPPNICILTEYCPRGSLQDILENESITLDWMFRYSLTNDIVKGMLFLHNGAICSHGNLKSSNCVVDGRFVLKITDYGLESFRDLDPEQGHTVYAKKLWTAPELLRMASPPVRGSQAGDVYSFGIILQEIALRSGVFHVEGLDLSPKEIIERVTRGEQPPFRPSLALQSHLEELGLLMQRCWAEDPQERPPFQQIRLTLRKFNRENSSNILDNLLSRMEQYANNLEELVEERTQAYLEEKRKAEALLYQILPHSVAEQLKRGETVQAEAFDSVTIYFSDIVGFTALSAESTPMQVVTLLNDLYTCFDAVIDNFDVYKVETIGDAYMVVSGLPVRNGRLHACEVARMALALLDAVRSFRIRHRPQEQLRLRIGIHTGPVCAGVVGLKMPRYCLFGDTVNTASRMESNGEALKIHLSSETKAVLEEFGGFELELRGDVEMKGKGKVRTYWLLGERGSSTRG
row,Compound,outcome
1,CCOC(=O)[C@]12C[C@]3(C)CCCN(C(=O)N[C@@H]1c1ccccc1)[C@@H]32,inactive
2,COC(=O)[C@@]1(C=C2c3ccc(F)cc3[C@@H](OC)[C@@H]2C)[C@@H]2Oc3ccccc3[C@@H]21,inactive
3,CCOC(=O)[C@]12C[C@]3(OC)CCN(C(=O)N[C@@H]1c1ccccc1)[C@@H]32,inactive
4,CCOC(=O)[C@]12C[C@@H]3CCN(C(=O)N(C(C)=O)[C@@H]1c1ccccc1)[C@@H]32,inactive
5,COC(=O)C1=NN=C(C(=O)OC)[C@@]2(C)c3ccccc3NC12 (some centres not stated),inactive
6,COC(=O)[C@@]1(C=C2c3ccccc3[C@@H](OC)[C@@H]2C)[C@@H]2Oc3ccccc3[C@@H]21,inactive
7,COC(=O)C1C2CC(C)C(c3ccccc32)N1C(=O)C(F)(F)F (configuration not stated),inactive
8,COC(=O)[C@@]12Cc3ccccc3[C@H]1C[C@H](C)[C@@H](C)N2C(=O)C(F)(F)F,inactive
9,CO[C@@H]1c2ccccc2[C@H]2C(C(=O)O)c3c(n(C)c4ccccc34)[C@H]2[C@H]1C (some centres not stated),inactive
10,CCOC(=O)[C@@]12[C@@H]3[C@@H](CCN3C(=O)N[C@H]1c1ccccc1)C2(C)C,inactive
11,CC(=O)[C@]12C[C@@H]3CCN(C(=O)N[C@@H]1c1ccccc1)[C@@]32C,inactive
12,COC(=O)C1=C[C@H]([C@@H](C)[C@H](OC)c2ccccc2Br)[C@H]2[C@H]1c1ccccc1N2C,inactive
13,C=C(C)C(=O)CP(=O)(OCC)OCC,inactive
14,C=C1[C@@H]2CCN3C(=O)N[C@@H](c4ccccc4)[C@@]1(C(=O)OCC)C23 (some centres not stated),inactive
15,COC(=O)[C@@H]1[C@@H](c2ccccc2)[C@H]2C(=O)c3c(OC)cc(OC)cc3O[C@@]12c1ccc(OC)cc1,inactive
16,CC(=O)[C@]12C[C@]3(C)CCCN(C(=O)N[C@@H]1c1ccccc1)C32 (some centres not stated),inactive

row,Compound,outcome
1,CCC[C@]12CCN3C(=O)N[C@@H](c4ccccc4)[C@](C(=O)OCC)(C1)[C@H]32,inactive
2,COC(=O)[C@@]1(C=C2c3ccc(F)cc3[C@@H](OC)[C@@H]2C)[C@@H]2c3ccccc3O[C@@H]21,inactive
3,CCOC(=O)[C@]12C[C@@H]3OCCN(C(=O)N[C@@H]1c1ccccc1)[C@@H]32,inactive
4,COC(=O)C1(C)C2CC(C)C(c3ccccc32)N1C(=O)C(F)(F)F (configuration not stated),inactive
5,COC(=O)C1=C2CCO[C@H]2[C@@H]2[C@@H](C)[C@H](OC)c3ccccc3[C@@H]12,inactive
6,COC(=O)[C@]12C[C@@H]3CCN(C(=O)N[C@@H]1c1ccccc1)[C@@]32C,inactive
7,COC(=O)C1=C2CCO[C@@H]2[C@H]2[C@@H](C)[C@H](OC)c3ccccc3[C@H]12,inactive
8,COC(=O)C1c2c(n(C)c3ccccc23)[C@H]2[C@@H](C)[C@H](OC)c3ccccc3[C@@H]12 (some centres not stated),inactive
9,CCOC(=O)[C@]12C[C@]3(C)CCN(C(=O)N[C@@H]1c1ccccc1)[C@@H]32,inactive
10,CC(=O)[C@]12[C@H](c3ccccc3)[C@@H]3CCN(C(=O)N[C@H]1c1ccccc1)[C@@]32C,inactive
11,COC(=O)C1=C2CCCO[C@H]2[C@@H]2[C@@H](C)[C@H](OC)c3ccccc3[C@@H]12,inactive
12,COC(=O)[C@@]1(C=C[C@@H](C)[C@H](OC)c2ccccc2Br)[C@@H]2Oc3ccccc3[C@@H]21,inactive
13,CC(=O)[C@]12C[C@@H]3CCCN(C(=O)N[C@@H]1c1ccccc1)[C@@H]32,inactive
14,CCOC(=O)[C@@]12C3[C@@H](CCN3C(=O)N[C@@H]1c1ccccc1)[C@@H]2C (some centres not stated),inactive
15,CC(=O)[C@@]12C3[C@@H](CCN3C(=O)N[C@H]1c1ccccc1)[C@H]2c1ccccc1 (some centres not stated),inactive
16,COC(=O)C12CC3=CCC4C(=O)N(c5ccccc5)C(=O)C4C3Cc3ccccc3[C@H]1CNC2=O (some centres not stated),inactive
